Experimental data: PubChem BioAssay (NCATS)
Results filed as inconclusive are left out. The source made the active and inactive calls. Calls follow the shape of the dose curve; as a rule, active = well fitted curve in the direction sought with a large enough effect; inconclusive = small, poorly fitted or top-dose-only effect, or another doubt; inactive = no such curve, though single readings can be large; an effect the other way counts as inactive or inconclusive.

Experiments:
JEG-3 = experiment: Primary qHTS to identify gynecologic anti-cancer compounds using libraries of approved drugs and bioactive compounds (AID 1345084); settings: Gynecologic cancer cell panel viability, ATPlite luminescence, 48 h; series mostly up to 57.5 µM; also: nearly all actives have a fitted effect of over 55% in size
Outline: (§1)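 Five-concentration response, 48 h; readout is ATP-driven luciferase luminescence.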

OV90 = experiment: as above; settings: Gynecologic cancer cell panel viability, ATPlite luminescence, 48 h; series mostly up to 57.5 µM
Outline: as §1

PA-1 = experiment: as above; settings: Gynecologic cancer cell panel viability, ATPlite luminescence, 48 h; series mostly up to 57.5 µM
Outline: as §1

Tov-21-G = experiment: as above; settings: Gynecologic cancer cell panel viability, ATPlite luminescence, 48 h; series mostly up to 57.5 µM
Outline: as §1

Tov112D = experiment: as above; settings: Gynecologic cancer cell panel viability, ATPlite luminescence, 48 h; series mostly up to 57.5 µM
Outline: as §1

[1] = Drug repurposing screens with cells derived from glioblastoma tumor samples (AID 1345199); settings: GBM patient neurospheres viability, ATP luminescence, 48 h; also: nearly all actives have a fitted effect of over 40% in size
Outline: (§2)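 Primary testing used CD133+ neurospheres from four GBM patients, seven concentrations, 48 h exposure and ATP-based viability; confirmation added three slower-growing patient lines.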

astro = experiment: as above; settings: viability, ATP luminescence, 48 h; series mostly up to 45.9 µM
Outline: as §2

SKOV3 = experiment: Primary qHTS to identify gynecologic anti-cancer compounds using libraries of approved drugs and bioactive compounds (AID 1345084); settings: Gynecologic cancer cell panel viability, ATPlite luminescence, 48 h; series mostly up to 57.5 µM; also: nearly all actives have a fitted effect of over 55% in size
Outline: as §1

Hek293T = experiment: as above; settings: Gynecologic cancer cell panel viability, ATPlite luminescence, 48 h, control line for the selectivity index; series mostly up to 57.5 µM
Outline: as §1

[2] = at 45.9 µM (top of the series), tumour line B
[3] = at 45.9 µM (top of the series), tumour line D
[4] = at 46.1 µM (top of the series), tumour line C
[5] = at 20 µM (top of the series), tumour line C
[6] = at 21.2 µM (top of the series), tumour line B
[7] = at 21.2 µM (top of the series), tumour line D
% is scaled to controls: 0 for no effect and ±100 for the full control effect; potency is read from the fitted curve at half-maximal effect.

C#C[C@]1(O)CC[C@H]2[C@@H]3CCC4=Cc5oncc5C[C@]4(C)[C@H]3CC[C@@]21C
inactive: Potency (JEG-3) | Potency (OV90) | Potency (Tov-21-G) | Potency (Tov112D) | activity, negative = cell killing [1, 2] -5.62% | activity, negative = cell killing [1, 3] -8.01% | activity, negative = cell killing ([1]; at 46 µM (top of the series), tumour line A) -25.3% | activity, negative = cell killing [1, 4] -28.8% | Potency (astro)
active: Potency (PA-1) 10 µM

O[C@@H](c1cc(C(F)(F)F)nc2c(C(F)(F)F)cccc12)[C@H]1CCCCN1
active: Potency (SKOV3) 25.1 µM | Potency (astro) 22.4 µM

CCN1/C(=C/C=C/c2sc3ccccc3[n+]2CC)Sc2ccccc21
active: Potency (Hek293T) 2 µM | Potency (OV90) 2.24 µM | Potency (PA-1) 1.41 µM | Potency (SKOV3) 0.126 µM | Potency (Tov-21-G) 0.891 µM | Potency (Tov112D) 3.16 µM | Potency (astro) 11.2 µM

CCC1Nc2cc(Cl)c(S(N)(=O)=O)cc2S(=O)(=O)N1 (stereo unspecified)
inactive: Potency (JEG-3) | Potency (OV90) | Potency (PA-1) | Potency (SKOV3) | Potency (Tov-21-G) | Potency (Tov112D) | activity, negative = cell killing [1, 2] -19.7% | activity, negative = cell killing [1, 3] 9.79% | activity, negative = cell killing [1, 4] -1.53% | Potency (astro)

CCN(CC)CCNc1ccc(CO)c2sc3ccccc3c(=O)c12
active: Potency (Hek293T) 35.5 µM | Potency (OV90) 35.5 µM | Potency (PA-1) 28.2 µM

CCCCCN=C(N)N/N=C/c1c[nH]c2ccc(OC)cc12
active: Potency (Tov112D) 35.5 µM
inactive: activity, negative = cell killing [1, 2] -10.3% | activity, negative = cell killing [1, 3] 8.03% | activity, negative = cell killing [1, 4] 9.98% | Potency (astro)

CC[C@H](c1ccc(O)cc1)[C@@H](CC)c1ccc(O)cc1
active: Potency ([1]; tumour line A) 14.1 µM
inactive: Potency (JEG-3) | Potency (PA-1) | Potency (SKOV3) | Potency (Tov-21-G) | Potency (Tov112D) | activity, negative = cell killing [1, 5] -16.2% | activity, negative = cell killing [1, 6] 5.51% | activity, negative = cell killing [1, 7] -30%

COc1cc(N)c(Cl)cc1C(=O)NC1CCN(Cc2ccccc2)CC1
active: Potency ([1]; tumour line A) 11.2 µM
inactive: Potency (JEG-3) | Potency (PA-1) | Potency (SKOV3) | Potency (Tov-21-G) | Potency (Tov112D) | activity, negative = cell killing [1, 5] 12.2% | activity, negative = cell killing [1, 6] -4.38% | activity, negative = cell killing [1, 7] -20.9%

CN1CCc2cccc3c2[C@H]1Cc1ccc(O)c(O)c1-3
inactive: Potency (Hek293T) | Potency (OV90) | Potency (SKOV3) | activity, negative = cell killing [1, 4] -0.121%
active: Potency ([1]; tumour line A) 11.2 µM | Potency (astro) 20 µM

CCCCNc1ccc(C(=O)OCCOCCOCCOCCOCCOCCOCCOCCOCCOC)cc1
inactive: Potency (JEG-3) | Potency (Tov-21-G) | Potency (Tov112D) | activity, negative = cell killing [1, 5] 19.8% | activity, negative = cell killing [1, 6] -6.92% | activity, negative = cell killing [1, 7] -6.38% | activity, negative = cell killing ([1]; at 21.3 µM (top of the series), tumour line A) -27% | Potency (astro)

CCCCCCCCCCCCOCCOCCOCCOCCOCCOCCOCCOCCOCCO
inactive: Potency (JEG-3) | Potency (Tov-21-G) | Potency (Tov112D)
active: Potency (OV90) 28.2 µM

Cc1ccc2c(Br)cc(Br)c(O)c2n1
active: Potency (PA-1) 10 µM | Potency (SKOV3) 15.8 µM | Potency (Tov-21-G) 17.8 µM

CNCCCCOc1ccccc1Cc1ccccc1
inactive: Potency (JEG-3) | Potency (PA-1) | Potency (Tov-21-G) | Potency (Tov112D)

C[N+]1(CC2COC(c3ccccc3)(C3CCCCC3)O2)CCCCC1 (stereo unspecified)
inactive: Potency (Hek293T) | Potency (JEG-3) | Potency (SKOV3) | Potency (Tov-21-G) | Potency (Tov112D) | Potency (astro)
